High-throughput results deposited in PubChem BioAssay by Sanford-Burnham Center for Chemical Genomics.
In the library only some 3% were active in any assay of this set; here they are far more common.
PPC-1+TRAIL kill – kills PPC-1 cancer cells in the presence of TRAIL | PPC-1 cells + TRAIL, ATPLite viability luminescence | cell killing (% activity), % at 4 µM or 5 µM | hit rate 0.41% among 220,000;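 active = cell killing above 50% in the first pass at 4 µM, then a duplicate retest at 5 µM averaging 50% or more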;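 also: plate controls were cells with TRAIL plus DMSO for no effect and medium-only wells lacking cells for full effect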
SENP6 block – inhibitors of human SENP6 protease. Q9GZR1. Recombinant SENP6 catalytic domain, aminoluciferin luminescence. hit rate 1.8% among 330,000. inhibition, % at 10 µM;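 active = inhibition above about 50% at the single tested dose, limit read from the data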;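 also: plate controls were DMSO wells with enzyme for no effect and DMSO wells lacking enzyme for full effect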
SENP7 block – SENP7 protease inhibition | AID 434973 | inhibition, % at 5 µM | Q9BQF6 | hit rate 1.5% among 330,000 | recombinant SENP7, Z-RLRGG-aminoluciferin luminescence, 40 min;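 active = inhibition above about 50% at the single test dose, limit read from the data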;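 also: plate controls were DMSO with enzyme for no effect and no enzyme buffer wells for full effect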
TRAIL sens C8 – sensitizes caspase-8 expressing cells to TRAIL | inhibition (viability loss, TRAIL sensitization), % at 10 µM | hit rate 1% among 360,000 | NB7+C8 cells + TRAIL, ATPlite viability luminescence;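 active = compounds causing at least 50% loss of cell viability in the single-dose screen, relative to plate controls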
SENP8 block-1 – inhibitors of human SENP8 protease. AID 602440. recombinant SENP8, Nedd8 substrate fluorescence. Q96LD8. inhibition, % at 20 µM. hit rate 0.64% among 360,000; in the data active = inhibition mostly above about 40%, no sharp cut-off; inactive = mostly below about 27%
Target sequence (Q96LD8 whole entry, looked up): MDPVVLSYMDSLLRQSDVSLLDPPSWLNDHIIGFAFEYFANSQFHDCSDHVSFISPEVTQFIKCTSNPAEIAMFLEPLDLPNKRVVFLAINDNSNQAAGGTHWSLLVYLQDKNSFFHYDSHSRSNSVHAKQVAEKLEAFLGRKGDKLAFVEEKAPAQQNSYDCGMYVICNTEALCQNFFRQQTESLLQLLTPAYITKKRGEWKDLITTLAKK
SENP8 block-2 – inhibitors of human SENP8 protease; inhibition, % at 10 µM; purified SENP8, Z-RLRGG-aminoluciferin cleavage, luminescence; hit rate 1.2% among 330,000; Q96LD8; in the data active = inhibition above about 50%
PPC-1 tox – kills PPC-1 cells | shares compounds with PPC-1+TRAIL kill | PPC-1 viability, ATPlite luminescence, overnight | cytotoxicity, % at 5 µM | hit rate 50% among 1,200 | AID 1447;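 active = reconfirmed compounds whose average cytotoxicity reaches 50% or more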;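 also: 0% = DMSO-treated cells and 100% = wells holding medium but no cells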
An asterisk follows results filed as active; · = no result given.

SMILES	PPC-1+TRAIL kill	SENP6 block	SENP7 block	TRAIL sens C8	SENP8 block-1	SENP8 block-2	PPC-1 tox
CCN(CC(=O)N1CCOCC1)S(=O)(=O)c1ccc2ccccc2c1	·	-6	-8	-1	14	-1	·
O=C(CN1CCC(NC(=O)c2ccccc2F)CC1)Nc1ccc2c(c1)OCCO2	9	1	4	-5	11	5	-9
O=C(NNC(=O)c1cc2ccccc2o1)c1ccc(Cl)cc1	12	-3	-5	5	12	0	·
Cc1cccc(C(=O)NNC(=O)Nc2ccccc2)c1	0	0	-1	8	19	4	·
Nc1ncnc(N)c1NC(=O)c1ccc(OCc2ccccc2)cc1	·	·	·	0	22	·	·
Cn1nc(C(C)(C)C)cc1C(=O)N1CCCCC1c1cc(C(=O)NCc2ccc(F)cc2)no1 (configuration not stated)	·	·	·	13	13	·	·
CCOC(=O)C1C(=O)CC(C)(O)C(C(=O)OCC)C1c1ccccc1 (configuration not stated)	0	-5	-5	-6	8	-4	·
CC(C)Cc1cc(C(=O)Nc2cc(Cl)ccc2Cl)no1	8	-17	-5	-1	4	1	·
CC(C)c1ccc(/C=C(\NC(=O)c2ccccc2)C(=O)NCCN2CCOCC2)cc1	·	-4	-3	2	0	-5	·
Cc1ccccc1S(=O)(=O)N(C)C[C@@H]1OCc2cn(nn2)CCCC(=O)N([C@H](C)CO)C[C@H]1C	·	·	·	0	-12	·	·
O=C(O)CSc1nnc(NC(=O)c2ccc3c(c2)OCO3)s1	66*	-17	-10	74*	-26	0	67*
Cn1c(O)c(C=Nc2ccc(N3CCOCC3)cc2)c(=O)n(C)c1=S	-1	·	·	-1	10	·	·
O=C(N/N=C/c1cccnc1)c1ccc2c(c1)OCCO2	55*	-6	-3	81*	1	-9	59*
CC(C)(C)C(=O)Nc1ccc(-c2cn3ccsc3n2)cc1	91*	-4	1	90*	17	-5	90*
O=c1oc(C2(O)CCCCC2)cc2ccccc12	·	-16	-6	24	9	-3	·
CCCNC(=O)C(Sc1ccccc1)c1ccccc1 (configuration not stated)	-1	-6	3	-5	15	-2	·
O=C(N/N=C/c1ccc2nccnc2c1)c1ccccc1O	63*	36	12	·	·	2	63*
COCCCNC(=O)c1nc2ccccc2c(=O)n1NC(=O)Nc1c(Cl)cccc1Cl	·	8	10	-7	10	-3	·
N#CC1C(=N)Cc2ccccc2-c2ccccc21 (configuration not stated)	·	·	·	3	12	·	·
COc1ccc(S(=O)(=O)N2CCN(c3ccccc3OC)CC2)cc1	·	-1	-4	13	10	-2	·
CCOc1ccccc1N1CCN(C(=O)C2c3ccccc3Oc3ccccc32)CC1	3	-19	3	14	-5	-5	-7
Nc1nonc1-n1nnc(C(=O)N/N=C/c2cccc(Cl)c2)c1-c1cccs1	·	-17	46	-5	-54	-1	·
O=[N+]([O-])c1ccc(N/N=C/c2ccc(O)c(O)c2O)c(S(=O)(=O)N2CCOCC2)c1	4	38	16	14	90*	15	8
COCCn1cnc2c1c(=O)n(CC(=O)OCC(=O)NCC(F)(F)F)c(=O)n2Cc1ccccc1	0	-13	-7	3	-3	-16	·
Cc1nc(-c2ccc(F)cc2)c(CC(=O)Nc2ccc(C)c(S(=O)(=O)N3CCOCC3)c2)s1	·	-2	-9	-27	13	-7	·
O=C(NC1CCCC1)N[C@@H]1CC[C@@H](CC(=O)N2CCOCC2)O[C@@H]1CO	·	·	·	-25	11	·	·
CCOc1cc(C(=S)N2CCN(C)CC2)ccc1OCC(=O)N1CCOCC1	-6	-3	1	-20	11	-3	-5
O=C(COC(=O)c1ccc[n+]([O-])c1)Nc1c(Br)cc([N+](=O)[O-])cc1Br	13	-14	-1	·	·	0	·
